In PubChem BioAssay (NCATS):
Results filed as inconclusive are left out. A call without a number means that no potency is given here. A number with no mark means an inactive call. Active and inactive are the calls of the source. The call rests on the fitted dose curve; in most records, active means well fitted cell-killing curve with a large enough effect; inconclusive means small, poorly fitted or top-dose-only effect, or effect the other way; inactive means flat fitted curve, though single readings scatter.

tested on: HeLa; assay: Primary qHTS to identify gynecologic anti-cancer compounds using libraries of approved drugs and bioactive compounds (AID 1345084); settings: Gynecologic cancer cell panel viability, ATPlite luminescence, 48 h; series mostly up to 57.5 µM; further: nearly all actives have a fitted effect of over 55% in size
Method in brief: (§1)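 Measured: luminescence after ATPlite addition (15 min, RT). Exposure: 48 h, 37 C, 5% CO2.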

Question: How did the Potency turn out when COc1ccc(S(=O)(=O)Nc2cc(Cl)cc(Cl)c2OC)cc1N1CCNCC1 was run?
Answer: inactive

Question: Which Potency does the source give for CC(=O)O[C@H]1[C@@]2(O)C[C@H](C)[C@H](OC(=O)c3ccccc3)[C@@H]2[C@@H](OC(=O)CO)[C@]2(OC(C)=O)C[C@H]3C(=O)C(C)(C)C[C@@H]3[C@@]1(C)[C@H]2OC(C)=O here?
Answer: inactive

Question: Which Potency does the source give for COc1ccc2cc(-c3cc(-c4cc(Cl)cc(Cl)c4)nn3C(C)c3ccc(C(=O)NCCC(=O)O)cc3)ccc2c1 (configuration not stated) here?
Answer: inactive

Question: CCCCC1CCC(c2nc(-c3ccncc3)no2)CC1 (configuration not stated) was tested. Which Potency did it give?
Answer: inactive

Question: With CC(C)CCCCC(=O)N[C@@H](CO)C(=O)N[C@@H](CC(C)C)C(=O)[C@@]1(CO)CO1 as the compound, how does the Potency read?
Answer: inactive

Question: COc1ccc(NC(=O)c2ccc(-c3ccc(C(=N)N)cc3C)cc2)cc1N1CCN(C)CC1 was tested. Which Potency did it give?
Answer: inactive

Question: With CC(C)(Cc1nc(-c2ccc(O)cn2)no1)C(=O)NC1=C(C(=O)O)CCCC1 as the compound, how does the Potency read?
Answer: inactive

Question: Which Potency does the source give for CCCN(CCc1ccsc1)C1CCc2c(O)cccc2C1 (configuration not stated) here?
Answer: inactive

Question: For CCn1c(=O)n([C@H]2CCCN(c3nccc(-c4cc5ccccc5o4)n3)C2)c2ccccc21, which Potency is on record?
Answer: inactive

Question: For CC(=O)OC1CC(C)(C(=O)O)CC2C3=CC(=O)C4C5(C)CCC(OC6OC(C(=O)O)C(O)C(O)C6OC6OC(C(=O)O)C(O)C(O)C6O)C(C)(C)C5CCC4(C)C3(C)CCC12C (configuration not stated), which activity change, negative = cytotoxicity is on record?
Answer: 14.8% [at 11.6 µM]

Question: How did the Potency turn out when COC1=CC(=O)C=C(C)C12Oc1c(Cl)c(OC)cc(OC)c1C2=O (configuration not stated) was run?
Answer: inactive

Question: Which Potency does the source give for Cc1cccc(N2CCN(C(=O)c3cc(S(=O)(=O)N(C)C)ccc3N3CCCC3)CC2)c1C here?
Answer: inactive

Question: Which Potency does the source give for COC(=O)c1ccnc(-c2cc(C(=O)Nc3ccc(C4(N)CC4)cc3)ccn2)c1 here?
Answer: inactive

Question: How did the Potency turn out when COc1ccc(CCO[C@@H]2O[C@H](CO[C@H]3OC[C@](O)(CO)[C@H]3O)[C@@H](OC(=O)/C=C/c3ccc(O)c(O)c3)[C@H](O[C@@H]3O[C@@H](C)[C@H](O)[C@@H](O)[C@H]3O)[C@H]2O)cc1OC was run?
Answer: inactive

Question: For CC(C)(C)c1ccc(C(=O)Nc2cn3cc(-n4ccnc4)ccc3n2)cc1, which Potency is on record?
Answer: inactive

Question: C[C@@H](NC(=O)C(=O)c1c[nH]c2ccc([N+](=O)[O-])cc12)c1ccccc1 was tested. Which Potency did it give?
Answer: inactive

Question: COc1ccc(NC(=O)c2ccc(-c3ccc(-c4nnc(C)o4)cc3C)cc2)cc1N1CCN(C)CC1 was tested. Which Potency did it give?
Answer: inactive

Question: How did the Potency turn out when C=C1C(=O)OC2CC(C)C(CCC(C)O)=CCC12 (configuration not stated) was run?
Answer: inactive

Question: For CC(C)Nc1nc(Nc2ccccc2)nc(-c2ccccc2)n1, which Potency is on record?
Answer: inactive

Question: Which Potency does the source give for Cc1cc2c(N3CCCC3)nc(N3CCCC3)nc2n1C here?
Answer: inactive

Question: How did the Potency turn out when O=C(c1cc(Cc2n[nH]c(=O)c3ccccc23)ccc1F)N1CCCNCC1 was run?
Answer: inactive

Question: For CCNC1(C(N)=O)CCN(c2ncnc3c2nc(-c2ccccc2Cl)n3-c2ccc(Cl)cc2)CC1, which Potency is on record?
Answer: inactive

Question: Which Potency does the source give for CCCOc1ccc(S(=O)(=O)N2CCN(CCO)CC2)cc1-c1nc2c(CCC)cn(CC)c2c(=O)[nH]1 here?
Answer: inactive

Question: How did the Potency turn out when CN1CCN(C2=Nc3ccccc3Nc3ccc(OS(=O)(=O)C(F)(F)F)cc32)CC1 was run?
Answer: inactive

Question: CCOc1ccc(CCNC(=O)c2cc3sc(Cl)cc3n2C)cc1OCC was tested. Which Potency did it give?
Answer: inactive

Question: With NS(=O)(=O)c1ccc(NC(=O)Nc2ccc(F)cc2)cc1 as the compound, how does the Potency read?
Answer: inactive

Question: Which Potency does the source give for O=C(Nc1cccnc1)c1cc(-c2ccnc(F)c2)ccc1OCc1ccccc1 here?
Answer: inactive

Question: With Cc1cc(C)c(-n2cc(C)c3c(Cl)nc(C)nc32)c(C)c1 as the compound, how does the Potency read?
Answer: inactive

Question: Cc1cc(C)c(S(=O)(=O)n2cc(C)cc2C)c(C)c1 was tested. Which Potency did it give?
Answer: inactive

Question: CC1=C(C(=O)Nc2cc(Cl)ccc2Cl)C(c2ccco2)C2=C(CCCC2=O)N1 (configuration not stated) was tested. Which Potency did it give?
Answer: inactive

Question: How did the Potency turn out when COc1ccc2c(NC(=O)Nc3cccc(C(F)(F)F)n3)ccnc2c1 was run?
Answer: inactive

Question: With CC[C@H](C)/C=C(C)/C=C/C1=CC2=CC(=O)[C@]3(C)OC(=O)[C@@H](C(C)=O)[C@@H]3C2=CO1 as the compound, how does the Potency read?
Answer: inactive

Question: For C=C1C(=O)O[C@@H]2[C@H]1CC[C@H](C)[C@]1(CCC(=O)O1)C2(C)O (some centres not stated), which Potency is on record?
Answer: inactive

Question: How did the Potency turn out when CN1CCN(c2ccc(-c3cccc(CN4CCOCC4)c3)cc2NC(=O)c2c[nH]c(=O)cc2C(F)(F)F)CC1 was run?
Answer: inactive

Question: For CC(C)OC(=O)N1CCC(Oc2ncnc3c2cnn3-c2ccc(S(C)(=O)=O)cc2F)CC1, which Potency is on record?
Answer: inactive

tested on: Hek293T; assay: as above; settings: Gynecologic cancer cell panel viability, ATPlite luminescence, 48 h, control line for the selectivity index; series mostly up to 57.5 µM
Method in brief: as §1

Question: COc1ccc(S(=O)(=O)Nc2cc(Cl)cc(Cl)c2OC)cc1N1CCNCC1 was tested. Which Potency did it give?
Answer: inactive

Question: Which Potency does the source give for CC(=O)O[C@H]1[C@@]2(O)C[C@H](C)[C@H](OC(=O)c3ccccc3)[C@@H]2[C@@H](OC(=O)CO)[C@]2(OC(C)=O)C[C@H]3C(=O)C(C)(C)C[C@@H]3[C@@]1(C)[C@H]2OC(C)=O here?
Answer: inactive

Question: COc1ccc2cc(-c3cc(-c4cc(Cl)cc(Cl)c4)nn3C(C)c3ccc(C(=O)NCCC(=O)O)cc3)ccc2c1 (configuration not stated) was tested. Which Potency did it give?
Answer: inactive

Question: Which Potency does the source give for CCCCC1CCC(c2nc(-c3ccncc3)no2)CC1 (configuration not stated) here?
Answer: inactive

Question: Which Potency does the source give for CC(C)CCCCC(=O)N[C@@H](CO)C(=O)N[C@@H](CC(C)C)C(=O)[C@@]1(CO)CO1 here?
Answer: inactive

Question: With COc1ccc(NC(=O)c2ccc(-c3ccc(C(=N)N)cc3C)cc2)cc1N1CCN(C)CC1 as the compound, how does the Potency read?
Answer: inactive

Question: Which Potency does the source give for CC(C)(Cc1nc(-c2ccc(O)cn2)no1)C(=O)NC1=C(C(=O)O)CCCC1 here?
Answer: inactive

Question: How did the Potency turn out when CCCN(CCc1ccsc1)C1CCc2c(O)cccc2C1 (configuration not stated) was run?
Answer: inactive

Question: For CCn1c(=O)n([C@H]2CCCN(c3nccc(-c4cc5ccccc5o4)n3)C2)c2ccccc21, which Potency is on record?
Answer: inactive

Question: For CC(=O)OC1CC(C)(C(=O)O)CC2C3=CC(=O)C4C5(C)CCC(OC6OC(C(=O)O)C(O)C(O)C6OC6OC(C(=O)O)C(O)C(O)C6O)C(C)(C)C5CCC4(C)C3(C)CCC12C (configuration not stated), which activity change, negative = cytotoxicity is on record?
Answer: 7.86% [at 11.6 µM]

Question: COC1=CC(=O)C=C(C)C12Oc1c(Cl)c(OC)cc(OC)c1C2=O (configuration not stated) was tested. Which Potency did it give?
Answer: inactive

Question: Which Potency does the source give for O=C(Nc1ccn(Cc2ccc(O)cc2C(F)(F)F)n1)c1c(F)cccc1F here?
Answer: inactive

Question: How did the Potency turn out when Cc1cccc(N2CCN(C(=O)c3cc(S(=O)(=O)N(C)C)ccc3N3CCCC3)CC2)c1C was run?
Answer: inactive

Question: With COC(=O)c1ccnc(-c2cc(C(=O)Nc3ccc(C4(N)CC4)cc3)ccn2)c1 as the compound, how does the Potency read?
Answer: inactive

Question: Which Potency does the source give for COc1ccc(CCO[C@@H]2O[C@H](CO[C@H]3OC[C@](O)(CO)[C@H]3O)[C@@H](OC(=O)/C=C/c3ccc(O)c(O)c3)[C@H](O[C@@H]3O[C@@H](C)[C@H](O)[C@@H](O)[C@H]3O)[C@H]2O)cc1OC here?
Answer: inactive

Question: Which Potency does the source give for CC(C)(C)c1ccc(C(=O)Nc2cn3cc(-n4ccnc4)ccc3n2)cc1 here?
Answer: inactive

Question: Which Potency does the source give for C[C@@H](NC(=O)C(=O)c1c[nH]c2ccc([N+](=O)[O-])cc12)c1ccccc1 here?
Answer: inactive

Question: How did the Potency turn out when COc1ccc(NC(=O)c2ccc(-c3ccc(-c4nnc(C)o4)cc3C)cc2)cc1N1CCN(C)CC1 was run?
Answer: inactive

Question: With C=C1C(=O)OC2CC(C)C(CCC(C)O)=CCC12 (configuration not stated) as the compound, how does the Potency read?
Answer: inactive

Question: CC(C)Nc1nc(Nc2ccccc2)nc(-c2ccccc2)n1 was tested. Which Potency did it give?
Answer: inactive

Question: How did the Potency turn out when O=C(NCCCNc1nc(Nc2cccc(CN3CCOCC3)c2)ncc1C1CC1)C1CCC1 was run?
Answer: inactive

Question: Cc1cc2c(N3CCCC3)nc(N3CCCC3)nc2n1C was tested. Which Potency did it give?
Answer: inactive

Question: Cc1cc(OCCCS(C)(=O)=O)cc(C)c1-c1cccc(COc2ccc(C3=CC(=O)NS3=O)cc2)c1 (configuration not stated) was tested. Which Potency did it give?
Answer: inactive

Question: O=C(c1cc(Cc2n[nH]c(=O)c3ccccc23)ccc1F)N1CCCNCC1 was tested. Which Potency did it give?
Answer: inactive

Question: Which Potency does the source give for CCNC1(C(N)=O)CCN(c2ncnc3c2nc(-c2ccccc2Cl)n3-c2ccc(Cl)cc2)CC1 here?
Answer: inactive

Question: How did the Potency turn out when CCCOc1ccc(S(=O)(=O)N2CCN(CCO)CC2)cc1-c1nc2c(CCC)cn(CC)c2c(=O)[nH]1 was run?
Answer: inactive

Question: Which Potency does the source give for CN1CCN(C2=Nc3ccccc3Nc3ccc(OS(=O)(=O)C(F)(F)F)cc32)CC1 here?
Answer: inactive

Question: For CCOc1ccc(CCNC(=O)c2cc3sc(Cl)cc3n2C)cc1OCC, which Potency is on record?
Answer: inactive

Question: How did the Potency turn out when NS(=O)(=O)c1ccc(NC(=O)Nc2ccc(F)cc2)cc1 was run?
Answer: inactive

Question: Which Potency does the source give for O=C(Nc1cccnc1)c1cc(-c2ccnc(F)c2)ccc1OCc1ccccc1 here?
Answer: inactive

Question: How did the Potency turn out when Cc1cc(C)c(-n2cc(C)c3c(Cl)nc(C)nc32)c(C)c1 was run?
Answer: inactive

Question: Which Potency does the source give for Cc1cc(C)c(S(=O)(=O)n2cc(C)cc2C)c(C)c1 here?
Answer: inactive

Question: Which Potency does the source give for O=C(c1ccc(OC(F)F)c(C#Cc2ccccn2)c1)N1Cc2cccnc2C1 here?
Answer: inactive

Question: CC1=C(C(=O)Nc2cc(Cl)ccc2Cl)C(c2ccco2)C2=C(CCCC2=O)N1 (configuration not stated) was tested. Which Potency did it give?
Answer: inactive

Question: Which Potency does the source give for COc1ccc2c(NC(=O)Nc3cccc(C(F)(F)F)n3)ccnc2c1 here?
Answer: inactive

Question: For CC[C@H](C)/C=C(C)/C=C/C1=CC2=CC(=O)[C@]3(C)OC(=O)[C@@H](C(C)=O)[C@@H]3C2=CO1, which Potency is on record?
Answer: inactive

Question: For CN1CCN(c2ccc(-c3cccc(CN4CCOCC4)c3)cc2NC(=O)c2c[nH]c(=O)cc2C(F)(F)F)CC1, which Potency is on record?
Answer: inactive
